Values joined by “and” are separate entries in the source; they are usually repeats but may differ in a detail not shown here. Identical values can stand only once. Hit rate of the full screen: of about 16,000 compounds, about 4,000 (25%) were called active. Roughly 26% stayed inconclusive and do not appear here. The list is a sample of the results. Values without a mark were called inactive. Calls come from the whole dose curve; as a rule, active = well fitted curve in the direction sought with a large enough effect; inconclusive = small, poorly fitted or top-dose-only effect, or effect the other way; inactive = no such curve, though single readings can be large or run the other way.
% is set by controls: 0 for no effect and ±100 for the full control effect.

The target in the assay is Cytochrome P450 2C9 (Homo sapiens) (UniProt P11712). Description: Cytochrome panel assay with activity outcomes. Conditions: recombinant CYP, pro-luciferin dealkylation, luminescence, p450-cyp2c9; series mostly up to 57.1 µM; activity, negative = inhibition: at the top concentration.
Cytochrome P450 2C9 (Homo sapiens), sequence (P11712 whole entry, looked up): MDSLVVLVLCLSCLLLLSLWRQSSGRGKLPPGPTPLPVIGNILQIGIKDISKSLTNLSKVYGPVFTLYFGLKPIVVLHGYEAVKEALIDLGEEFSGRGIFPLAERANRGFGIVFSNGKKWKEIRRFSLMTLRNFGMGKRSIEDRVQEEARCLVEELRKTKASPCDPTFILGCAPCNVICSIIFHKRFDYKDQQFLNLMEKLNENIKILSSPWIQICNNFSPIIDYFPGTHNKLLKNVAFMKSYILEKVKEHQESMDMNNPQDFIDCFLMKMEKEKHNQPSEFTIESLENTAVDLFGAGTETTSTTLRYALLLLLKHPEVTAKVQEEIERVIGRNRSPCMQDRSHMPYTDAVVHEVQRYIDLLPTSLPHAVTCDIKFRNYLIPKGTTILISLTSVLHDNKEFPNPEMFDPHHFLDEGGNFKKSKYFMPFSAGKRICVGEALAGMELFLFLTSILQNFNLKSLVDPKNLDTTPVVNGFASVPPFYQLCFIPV
As for `COCCn1c(=O)c(-c2cn(C)c3ccccc23)nc2cnc(N3CCNCC3)nc21`, the “activity, negative = inhibition” value is -26.8%.

Usually AC50 stands for the midpoint of the concentration-response curve, whichever way the signal moves. With `CN1/C(=C\C=[N+](C)c2ccccc2)C(C)(C)c2ccccc21`, the “activity, negative = inhibition” value was 1.48%.

Consider `CC(C)Nc1nc(NC(C)(C)C)nc(Oc2ccc(=O)n(-c3ccccc3)n2)n1`, for which the AC50 was 20 µM (active).

As to `O=C(COc1ccc(-c2ccccc2)cc1)N/N=C/c1ccccc1Br`, the AC50 was 4.47 µM (active).

With `COc1ccc([C@@H](C)c2cc3c(cc2O)OCO3)cc1`, the concentration at half-maximal activity (AC50) is 1.58 µM (active).

For the compound `COc1ccccc1-c1nccc(NCc2cccc(C)c2)n1`, the “activity, negative = inhibition” value is -8.67% [at 2.29 µM].

Consider `O=C(c1ccncc1)N1CCC[C@@]2(CCN(Cc3ccccc3)C2)C1`, for which the “activity, negative = inhibition” value is -19%.

In the case of `Cc1ccc(/C(C#N)=C/c2cccc([N+](=O)[O-])c2)cc1`, the activity, negative = inhibition was -10.5% [at 11.4 µM].

Take `O=C(O)Cn1c(-c2ccccc2)nc2ccccc21`: the “activity, negative = inhibition” value was -9.81%.

In the case of `Cc1noc(C)c1-c1nccc(NCc2cccs2)n1`, the activity, negative = inhibition is -12.6% [at 2.29 µM].

`C/C(CCN1CCc2nc(-c3ccccc3)c(-c3ccccc3)cc2C1)=N\O[C@@H](C)c1cn([C@@H]2COC[C@@H]2O)nn1`: the activity, negative = inhibition was -10.5% [at 11.4 µM].

Take `Cc1ccc(Cc2c(C)nc3nc(SCC(=O)NCc4ccco4)nn3c2C)cc1`: the AC50 was 10 µM (active).

Turning to `O=C(NN=C1C2CC3CC(C2)CC1C3)c1ccncc1`, the “activity, negative = inhibition” value is -27.1%.

`CC(C)=CCC/C(C)=C/CO/N=C1/C[C@@H](O)[C@@H](O)[C@@H]2[C@@H]3C(=O)N(C(C)(C)C)C(=O)[C@H]3CC[C@@H]12`: the activity, negative = inhibition was -9.91% [at 11.4 µM].

In the case of `C[C@@H](C(=O)O)c1ccc(C[C@@H]2CCCC2=O)cc1`, the “activity, negative = inhibition” value is -13.5%.

As to `Cc1c2c(nc3c(C(=O)NC4CCCC4)cnn13)CCCC2`, the “activity, negative = inhibition” value was -21.3%.

`Cc1ccc(CN2CC34C=CC(O3)C(C(=O)NCc3ccco3)C4C2=O)cc1` (centres undefined): the “activity, negative = inhibition” value is -20.2%.

On to `CN1CCN(NC(=O)c2ccccc2F)CC1`, for which the “activity, negative = inhibition” value was -0.803%.

`O=C(N/N=C/c1ccc([N+](=O)[O-])o1)c1cc(-c2ccncc2)nc2ccccc12`: the AC50 was 0.891 µM (active).

Turning to `CCC(Sc1nc2cc3c(cc2c(=O)n1Cc1ccco1)OCO3)C(=O)Nc1cccc(OC)c1` (centres undefined), the AC50 is 2 µM (active).

Take `CO/N=C(/CNC(=O)c1ccc(Cl)cc1Cl)c1ccc(Cl)cc1`: the AC50 was 1.12 µM (active).

With `CN1CCN(c2ncncc2-c2ccccc2C(F)(F)F)CC1`, the activity, negative = inhibition is 10.5% [at 2.29 µM].

Turning to `CCOC(=O)c1ccc(OC(=O)CCCCCN=C(N)N)cc1`, the “activity, negative = inhibition” value is 6.9%.

Consider `C#CCCCCCCCCCCCCCCCC(=O)O`, for which the AC50 was 12.6 µM (active).

As for `O=C(NC(NCc1ccccc1)C(Cl)(Cl)Cl)c1cccnc1` (centres undefined), the AC50 is 14.1 µM (active).

Turning to `Cc1ccc(C(=N)c2ccccc2Cc2cccc3ccccc23)c2ccccc12`, the activity, negative = inhibition was 5.86% [at 11.4 µM].

With `COCC(=O)N1CCC2(CCCN(c3cccc(-c4ccccc4)c3)C2)CC1`, the AC50 is 25.1 µM (active).

In the case of `C#CCCCO/N=C1/C[C@@H](O)[C@@H](O)[C@@H]2[C@H]3C(=O)N(c4ccc(F)cc4F)C(=O)[C@@H]3CC[C@@H]12`, the activity, negative = inhibition is 7.37% [at 11.4 µM].

As for `CCN(CC)C(=S)SSC(=S)N(CC)CC`, the AC50 was 2.51 µM (active) and 398 nM (active).

As to `CCOc1ccc(N2C(=O)CN=C2Nc2ccccc2Cl)cc1`, the “activity, negative = inhibition” value was -15.4%.

As for `Nc1ncnc2c1nc(-c1ccccc1)n2[C@H]1O[C@@H](CO)[C@@H](O)[C@H]1O`, the “activity, negative = inhibition” value was 9.27% [at 11.4 µM].

As to `CCNc1ncc2nc(-c3ccc(OC)cc3)c(=O)n(-c3ccc(OC)cc3)c2n1`, the “activity, negative = inhibition” value is 9.11%.

As for `Fc1cc(Br)ccc1NC(=S)NCCc1ccccc1`, the concentration at half-maximal activity (AC50) was 10 µM (active).

Consider `COc1ccccc1-c1nc(N2CCOCC2)c2ccccc2n1`, for which the activity, negative = inhibition was 8.77% [at 2.29 µM].

As to `O=C1CC(SC(=Nc2ccccc2)Nc2ccccc2)C(=O)N1c1cccc(Cl)c1` (centres undefined), the AC50 is 3.55 µM (active).

For the compound `CC1(C)O[C@H]2[C@@H](c3[nH]nc4c(=O)[nH]c(=O)[nH]c34)OC[C@H]2O1`, the “activity, negative = inhibition” value is 5.4% [at 11.4 µM].

In the case of `COc1ccc(C(=O)c2ccccc2)c(O)c1`, the activity, negative = inhibition was -18.2% [at 25.6 µM].

For `COc1ccc(CC(=O)Nc2ccc(-c3noc(-c4cccc(OC)c4)n3)cc2)cc1`, the “activity, negative = inhibition” value is -12.6%.

For `OC[C@@H]1O[C@@H](n2cnc3c(NC4CCCCC4)ncnc32)[C@@H](O)[C@H]1O`, the “activity, negative = inhibition” value is -26.3%.

As for `c1ccc([C@@H]2CN3CCSC3=N2)cc1`, the AC50 result is “inactive”.

Turning to `C#CC[N+](CC)(CC)CC#Cc1cccc(Cl)c1`, the “activity, negative = inhibition” value was 3.76%.

In the case of `N[C@H](Cc1ccc(Cl)cc1)C(=O)O`, the “activity, negative = inhibition” value was 23.1%.

As for `COc1ccc(Cc2ccccc2C(=O)O)c2ccccc12`, the AC50 is 3.98 µM (active).

In the case of `Cc1ccccc1NS(=O)(=O)c1ccc2[nH]cc(C(=O)N(C)Cc3ccco3)c(=O)c2c1`, the AC50 is 12.6 µM (active).

As for `Nc1ncnc2nc(N3CCN(CCO)CC3)[nH]c12`, the activity, negative = inhibition was -3.79% [at 11.4 µM].

With `CO[C@@H]1/C=C\CC(=O)N[C@@H](C)C(=O)OC[C@H](NS(=O)(=O)c2ccc(C)cc2)[C@H](C)/C=C\CC(=O)OC[C@H]1C`, the activity, negative = inhibition is 14.6% [at 11.4 µM].

With `CCOc1ccc2[nH]c(=O)c(CN(CCc3ccccc3)C(=O)N3CCOCC3)cc2c1`, the concentration at half-maximal activity (AC50) is 7.08 µM (active).

Consider `Cc1cccc(CN2CCN([C@@H](c3ccccc3)c3ccc(Cl)cc3)CC2)c1`, for which the activity, negative = inhibition was -14.8% [at 25.6 µM].

With `CCOC(=O)N1CCN(C(=O)C(C)SCc2ccccc2)CC1` (centres undefined), the AC50 was 3.55 µM (active).

The values above are taken from PubChem BioAssay AID1851 (National Center for Advancing Translational Sciences (NCATS), 2009).
